Bioassay records deposited in PubChem BioAssay by The Scripps Research Institute Molecular Screening Center.
Sampled rows, rich in hits. Any-hit rate of the full collection: about 4.5%.
DAX1 inh-1: DAX1 (NR0B1) inhibitors, primary screen, cell-based, HEK293, Gal4-DAX1, luciferase luminescence | Nuclear receptor subfamily 0 group B member 1 (Homo sapiens), P51843 | HEK293 Gal4-DAX1 luciferase reporter | inhibition, % at 6.75 µM | 0.99% of 340,000 active | AID 504766, 2011;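 active means inhibition above the mean over all tested compounds plus 3 SD, cut at about 4.2% in these data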;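 further: 0% = DAX1-transfected cells with DMSO and 100% = empty-vector control cells with DMSO; inhibition shows as a rise in luminescence from relieved DAX1 repression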
Target sequence (P51843 207-470 limits assumed): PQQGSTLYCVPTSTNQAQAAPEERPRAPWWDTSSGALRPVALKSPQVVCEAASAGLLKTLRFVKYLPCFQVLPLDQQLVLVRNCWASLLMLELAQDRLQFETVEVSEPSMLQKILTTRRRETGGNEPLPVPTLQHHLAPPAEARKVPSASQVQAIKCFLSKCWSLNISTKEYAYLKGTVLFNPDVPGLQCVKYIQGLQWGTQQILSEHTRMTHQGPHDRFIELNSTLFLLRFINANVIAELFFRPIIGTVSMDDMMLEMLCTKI
DAX1 inh-2: DAX1 (NR0B1) inhibitors on StAR promoter, primary screen, cell-based, luminescence, SF-1 (NR5A1), full-length DAX-1 | 1.1% of 370,000 active | AID 652010, 2013 | inhibition, % at 6.8 µM | HEK293T StAR-luciferase reporter, SF-1/DAX-1 repression relief;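 active means inhibition above the mean over all tested compounds plus 3 SD, cut at about 3.6% in these data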;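 further: 0% = DAX-1 cells with DMSO and 100% = cells lacking DAX-1 with DMSO; higher inhibition means more luminescence from relief of DAX-1 repression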
hgDAF12 agonist: H. glycines DAF-12 receptor agonists, primary screen, cell-based, luminescence, HEK293, GAL4 fusion, UAS-luciferase. Nuclear hormone receptor DAF-12 (Heterodera glycines), GAL4 fusion. HEK293 GAL4-hgDAF12 UAS-luciferase reporter, agonist luminescence; normalized to butyrate control. activation, % at 6.8 µM. 1.8% of 370,000 active. AID 687014, 2013;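 active means activation above a cutoff set at the mean of all screened compounds plus 3 SD, cut at about 10% in these data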;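 further: 0% = DMSO wells and 100% = sodium butyrate wells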
ssDAF-12 act: S. stercoralis DAF-12 nuclear receptor activators, primary screen, cell-based, luminescence, HEK293, GRIP1 co-expression, lit1-tk-luc; Nuclear hormone receptor DAF-12 (Strongyloides stercoralis); HEK293 ssDAF-12/GRIP1 lit1-tk-luc reporter; % of 3 µM dafachronic acid response; activation, % at 6.8 µM; 1% of 370,000 active; AID 652126, 2013;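 active means activation above the mean over all tested compounds plus 3 SD, cut at about 0.9% in these data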;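 further: 0% = DMSO-only wells and 100% = 3 µM delta7-dafachronic acid wells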
GAA850 FXN act: FXN promoter activators, primary screen, cell-based, luciferase luminescence, HEK293 lucGAA850; activation, % at 6 µM; 0.56% of 360,000 active; HEK293 lucGAA850 FXN promoter luciferase reporter, 24 h; percent of 10 µM SAHA response; AID 540364, 2011;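 active means activation above the average of all compounds screened plus 3 SD, cutoff fixed separately per campaign, cut at about 7.5% in these data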;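 further: 0% = DMSO wells and 100% = 10 µM SAHA wells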
hcDAF12 agonist: H. contortus DAF-12 nuclear receptor activators, primary screen, cell-based, luminescence, HEK293, lit1-tk-luc reporter. HEK293 hcDAF-12 lit1-tk-luc reporter; 0% DMSO, 100% Δ7-dafachronic acid. activation, % at 6.8 µM. 1.4% of 370,000 active. AID 652067, 2013;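 active means activation above the mean of all tested compounds plus 3 SD, cut at about 5.5% in these data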;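 further: 100% = response to 3 µM Δ7-dafachronic acid high control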
GAA30 counter: GAA30 FXN promoter activators, confirmation, counter-screen for GAA850 frataxin promoter activator project, cell-based, luminescence, HEK293, lucGAA30, triplicate. shares compounds with GAA850 FXN act. 66% of 1,900 active. activation, % at 6 µM. HEK293 lucGAA30 FXN promoter luciferase, 24 h; DMSO = 0%, 5 µM ipriflavone = 100%;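 active means mean activation above the mean of solvent-only control wells plus 3 SD, cut at about 22% in these data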;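 further: counterscreen of GAA850 promoter hits where activity marks nonselective or luminescence artifacts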
FXN GAA850 conf: FXN GAA850 promoter activators in reporter cells, confirmation, cell-based, luminescence, HEK293 lucGAA850, triplicate; shares compounds with GAA850 FXN act; HEK293 lucGAA850 FXN promoter luciferase reporter, 24 h; 100% = activation by SAHA; activation, % at 6 µM; 86% of 1,900 active; AID 588351, 2011;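 active means mean activation above a set limit taken from the primary screen, cut at about 8% in these data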;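 further: 0% = DMSO wells and 100% = 10 µM SAHA wells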
* hit, by the source's call; / = not tested or not shown.

SMILES	DAX1 inh-1	DAX1 inh-2	hgDAF12 agonist	ssDAF-12 act	GAA850 FXN act	hcDAF12 agonist	GAA30 counter	FXN GAA850 conf
O=C(NCCC1=CCCCC1)c1coc(=O)c(Br)c1	0.6	-0.4	-0.7	-1.1	17.0*	-0.6	-3.0	25.7*
COc1cc(OC)c(OC)cc1CCC(C)NCCC(c1ccccc1)c1ccccc1 (stereo unspecified)	-0.6	0.0	-1.3	-0.8	12.9*	-2.4	-20.3	9.4*
O=C(N/N=C/C(Br)=C/c1ccccc1)c1cc(-c2ccco2)[nH]n1	-0.3	-0.4	-2.0	-2.0	8.3*	-0.7	3.8	12.6*
CC(COc1cc(F)cc(F)c1)CN1CCC(C(O)(c2ccccc2)c2ccccc2)CC1 (stereo unspecified)	/	-0.2	3.3	0.0	/	-0.2	/	/
Cc1nc(NC(=O)c2cc3ccccc3o2)ccc1Br	2.3	2.0	6.5	0.0	2.8	-1.4	/	/
CCCc1nc2ccc(Br)cn2c1Cc1ccccc1	/	-0.3	0.5	-1.0	/	-1.0	/	/
Cc1c(C(=O)Nc2ccncc2)sc2nc(-c3ccc(F)cc3)cn12	-2.9	-3.2	-1.3	-1.2	14.9*	-3.7	45.7*	24.7*
CN(C)C(=S)N=c1ssc(=S)n1Cc1cccnc1	-0.2	-0.2	0.6	-0.8	11.7*	2.2	1.4	12.4*
c1ccc(Cn2ccc3ccc(-c4ccc5ccn(Cc6cccc(-c7ccsc7)c6)c5c4)cc32)cc1	/	-1.1	2.5	-0.5	/	1.0	/	/
CC[C@@]12C(=O)N(c3ccccc3)C(=O)N1[C@H](c1ccc(OC)cc1)[C@@H]1C(=O)N(C(C)(C)C)C(=O)[C@@H]12	0.2	0.1	-0.6	-0.9	11.3*	0.1	34.9*	14.1*
O=C(NCc1cccs1)c1ccc(N2CCCCC2)nc1	0.8	3.0	6.2	-0.8	7.7*	-0.5	85.6*	29.9*
COc1ccc(C)cc1NC(=O)CN(C)S(=O)(=O)c1ccc2c(c1)CC(C)N2C(C)=O (stereo unspecified)	-0.7	0.0	-1.9	-0.6	0.8	1.0	/	/
O=C(NNS(=O)(=O)c1ccc(Cl)cc1)c1cc(-c2ccccc2)nc2ccccc12	-0.1	0.3	-2.2	-1.0	-3.0	0.6	/	/
COc1ccc(Nc2cc(Nc3cccc(OC)c3)ncn2)cc1	-0.9	1.1	5.4	-0.6	7.8*	-0.6	85.0*	26.3*
O=C(NC1CCCCN(Cc2cccc(C(F)(F)F)c2)C1=O)c1ccc(Cl)c(Cl)c1 (stereo unspecified)	/	-1.1	-0.5	-1.6	/	-2.3	/	/
OC12CCCCC1C(c1ccc3c(c1)OCO3)N(Cc1cccc(F)c1)CC2 (stereo unspecified)	0.1	-0.1	-1.4	-1.1	11.7*	-0.2	20.0	12.7*
CCC(=O)OCCCN1C(=O)CCC12CCC(C)CC2 (stereo unspecified)	/	0.8	-2.9	-1.3	/	-0.6	/	/
Cc1cccc(/N=C/c2nc(-c3ccccc3Br)oc2O)n1	-0.5	0.1	4.9	-1.2	1.4	2.4	/	/
CCOC(=O)c1sc(NC(=O)Cn2nnc3sc4c(c3c2=O)CCC(C(C)(C)C)C4)nc1C (stereo unspecified)	0.6	0.1	0.7	-0.7	0.2	-0.3	/	/
